Assay [1] in a line: qHTS assay to identify aromatase inhibitors - cell viability counter screen (AID 743084).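 Further: cells stimulated with testosterone during compound exposure; nearly all actives have a fitted effect of over 55% in size.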 Background: qHTS replaces the single test concentration by a dilution series.
The target of assay [2] is Aryl hydrocarbon receptor (Homo sapiens) (UniProt P35869). In words: qHTS assay to identify small molecule that activate the aryl hydrocarbon receptor (AhR) signaling pathway (AID 743085). Further: nearly all actives have a fitted effect of over 15% in size. Further: potency means the concentration at half of the fitted maximal effect.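 On activation: HG2L7.5c1 human HepG2 liver cells with stably integrated DRE-driven firefly reporter; series mostly up to about 70 µM.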 Put shortly: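 Measured in HG2L7.5c1 cells: CellTiter-Fluor signal (30 min incubation, 37C) for viability, then luciferase luminescence (30 min, room temperature). Compound contact time was 24 h at 37C, following a 5 h pre-incubation.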
Chain of Aryl hydrocarbon receptor (Homo sapiens) (P35869 whole entry, looked up): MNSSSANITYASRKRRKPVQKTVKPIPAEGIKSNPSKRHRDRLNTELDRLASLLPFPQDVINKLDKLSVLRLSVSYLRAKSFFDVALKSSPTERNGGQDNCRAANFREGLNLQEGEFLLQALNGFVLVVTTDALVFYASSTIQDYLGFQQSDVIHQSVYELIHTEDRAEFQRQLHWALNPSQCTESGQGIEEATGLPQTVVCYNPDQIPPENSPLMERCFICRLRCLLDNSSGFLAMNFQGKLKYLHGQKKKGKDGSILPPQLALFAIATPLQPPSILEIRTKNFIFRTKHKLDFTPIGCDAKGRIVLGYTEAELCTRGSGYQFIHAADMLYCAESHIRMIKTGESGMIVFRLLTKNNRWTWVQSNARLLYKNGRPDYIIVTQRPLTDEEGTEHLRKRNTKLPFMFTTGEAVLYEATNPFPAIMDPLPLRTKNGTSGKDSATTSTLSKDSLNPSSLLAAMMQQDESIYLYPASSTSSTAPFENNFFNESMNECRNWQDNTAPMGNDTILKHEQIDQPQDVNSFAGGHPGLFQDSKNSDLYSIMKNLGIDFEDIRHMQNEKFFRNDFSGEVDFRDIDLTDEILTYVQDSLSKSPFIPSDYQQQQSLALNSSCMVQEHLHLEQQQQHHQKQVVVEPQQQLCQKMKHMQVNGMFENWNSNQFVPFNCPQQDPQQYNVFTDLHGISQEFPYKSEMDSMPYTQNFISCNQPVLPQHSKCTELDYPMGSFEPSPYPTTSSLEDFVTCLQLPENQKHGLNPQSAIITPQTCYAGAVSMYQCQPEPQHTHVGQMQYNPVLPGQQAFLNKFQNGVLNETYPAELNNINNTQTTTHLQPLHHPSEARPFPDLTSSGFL

Assay [3] in a line: qHTS assay to identify small molecule that activate the aryl hydrocarbon receptor (AhR) signaling pathway - cell viability counter screen (AID 743086).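 Further: HepG2 liver cells carrying the AhR DRE luciferase reporter; series mostly up to about 70 µM; nearly all actives have a fitted effect of over 45% in size.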 In short, it runs like this:
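Cytotoxicity counter screen: CellTiter-Fluor signal (30 min, 37 C) in 4000 HepG2 cells/well carrying the DRE-luciferase reporter, following 24 h compound exposure at 37 C.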

Assay [4] concerns the target Peroxisome proliferator-activated receptor gamma (Homo sapiens) (UniProt P37231). In words: qHTS assay to identify small molecule agonists of the peroxisome proliferator-activated receptor gamma (PPARg) signaling pathway (AID 743094; active means well fitted activation curve with a large enough effect in the signal ratio in the repeat runs, not every such curve was filed as active; the % refers to the signal ratio). In short, it runs like this: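 Fluorescence-based beta-lactamase readout in HEK293H PPARg UAS-bla cells after 17 h compound exposure (37C) and 1 h B/G FRET substrate incubation at room temperature.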

For assay [5] the target is unchanged. In words: qHTS assay to identify small molecule antagonists of the peroxisome proliferator-activated receptor gamma (PPARg) signaling pathway (AID 743191; calls by dose curve; further: series mostly up to about 63 µM; nearly all actives have a fitted effect of over 30% in size). Put shortly:
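Beta-lactamase reporter under UAS control in HEK293H PPARg-bla cells; compound treatment 17 h at 37C. Read-out: fluorescence intensity after 1 h room-temperature incubation with LiveBLAzer B/G FRET substrate.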

Assay [6] is described as follows: qHTS assay to identify small molecule antagonists of the peroxisome proliferator-activated receptor gamma (PPARg) signaling pathway - cell viability counter screen (AID 743194). Further: nearly all actives have a fitted effect of over 55% in size. Put shortly: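 Viability was measured as CellTiter-Glo luminescence in GeneBLAzer PPARg UAS-bla HEK293H cells. These cells had been exposed 17 h at 37 C to compounds together with rosiglitazone at 50 nM final, with the beta-lactamase readout taken in the same wells.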

Assay [7] in a line: qHTS assay for small molecule agonists of the antioxidant response element (ARE) signaling pathway (AID 743202; active means well fitted activation curve with a large enough effect in the signal ratio in the repeat runs, not every such curve was filed as active; the % refers to the signal ratio; further: potency means the concentration at half of the fitted maximal effect). In short, it runs like this: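 Beta-lactamase reporter activity, read as fluorescence intensity, reflects ARE/Nrf2 pathway induction in HepG2 cells after 16 h compound exposure at 37 C; substrate loading was 2 h at room temperature.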
A short description of assay [8]: qHTS assay for small molecule agonists of the antioxidant response element (ARE) signaling pathway - cell viability counter screen (AID 743203; calls by dose curve; further: nearly all actives have a fitted effect of over 55% in size). Put shortly: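 Parallel cytotoxicity read-out for the ARE-bla screen: HepG2 reporter cells, 16 hrs with compounds, then CellTiter-Glo luminescence.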
Assay [9] can be described thus: qHTS assay for small molecule activators of the heat shock response signaling pathway - cell viability counter screen (AID 743209). Further: nearly all actives have a fitted effect of over 50% in size. Put shortly: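 To flag cytotoxic compounds, HSE-bla HeLa cells plated at 1500 cells/well were dosed for 5 h at 37 C, followed by the reporter FRET read and then CellTiter-Glo, with luminescence recorded 30 min after reagent addition.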

Assay [10] can be described thus: qHTS assay for small molecule activators of the heat shock response signaling pathway (AID 743210; active means well fitted activation curve with a large enough effect in the signal ratio in the repeat runs, with a control signal flat, not every such curve was filed as active; the % refers to the signal ratio;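 further: HeLa cells with beta-lactamase reporter driven by heat shock elements; series mostly up to about 63 µM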). Put shortly:
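Fluorescence from a cleaved B/G FRET substrate (2.5 h, room temp) reports HSE-driven beta-lactamase in HeLa cells treated 5 h at 37 C with DMSO-dissolved compounds.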

Records with an inconclusive call do not appear. Unmarked numbers belong to inactive results. Activity calls are given as the source filed them. Unless noted, the call rests on the fitted dose curve; in most records, active means well fitted curve in the direction sought with a large enough effect in the repeat runs; inconclusive means weak or mixed curves; inactive means no such curve, though single readings can be large; an effect the other way counts as inactive or inconclusive.

Chain of Peroxisome proliferator-activated receptor gamma (Homo sapiens) (P37231 whole entry, looked up): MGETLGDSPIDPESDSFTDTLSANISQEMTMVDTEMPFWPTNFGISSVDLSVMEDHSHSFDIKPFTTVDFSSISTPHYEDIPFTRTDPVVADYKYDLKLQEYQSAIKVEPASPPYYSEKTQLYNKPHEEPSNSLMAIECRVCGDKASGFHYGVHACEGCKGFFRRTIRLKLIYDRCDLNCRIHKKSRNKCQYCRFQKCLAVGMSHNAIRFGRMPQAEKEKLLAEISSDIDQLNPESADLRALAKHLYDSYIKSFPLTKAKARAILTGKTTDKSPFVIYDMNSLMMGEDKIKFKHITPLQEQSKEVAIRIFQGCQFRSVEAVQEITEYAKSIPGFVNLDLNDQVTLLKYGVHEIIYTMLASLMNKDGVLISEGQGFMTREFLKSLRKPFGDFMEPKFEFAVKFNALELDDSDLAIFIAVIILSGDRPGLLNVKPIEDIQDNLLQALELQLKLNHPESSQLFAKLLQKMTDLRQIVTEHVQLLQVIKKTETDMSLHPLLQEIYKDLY

For `C/C=C(\C)C(C)=O`, the Potency entry in [1], in assay [2], in [3], in [4], in assay [7] and in assay [9] was “inactive” each time. Besides, the compound was classed as inactive in assay [5], in assay [6], in assay [8] and in assay [10].

Turning to `COC(=O)CCCCC(=O)O`, the Potency result in [1], in [2], in assay [3], in assay [4], in [7] and in assay [9] was “inactive” throughout. In addition, the outcome in [5], in [6], in assay [8] and in assay [10] was inactive.

`COc1c2occc2c(OC)c2c(=O)cc(C)oc12`: the Potency entry in assay [1], in assay [3], in assay [4], in assay [7] and in assay [9] was “inactive” in each case. In [2], the Potency is 0.114 µM (active). Moreover, the outcome in assay [5], in assay [6], in assay [8] and in [10] was inactive.

For `CC(O)COC(C)(C)C` (centres undefined), the Potency entry in assay [1], in [2], in assay [3], in assay [4], in [7] and in assay [9] was “inactive” each time. Also, the result in [5], in assay [6], in [8] and in assay [10] was inactive.

For the compound `COP(=O)(O)OP(=O)(O)OC`, the Potency entry in [1], in assay [2], in assay [3], in assay [4], in assay [7] and in assay [9] was “inactive” in each case. Also, the result in assay [5], in assay [6], in [8] and in [10] was inactive.

Turning to `CC(S)C(C)S` (centres undefined), the Potency result in assay [1], in [2], in assay [3], in assay [4], in [7] and in assay [9] was “inactive” each time. Moreover, the call in assay [5], in assay [6], in [8] and in [10] was inactive.

In the case of `CCCCCCCCCCCCCBr`, the Potency entry in assay [1], in [2], in [3], in [4], in assay [7] and in assay [9] was “inactive” each time. The call in [5], in [6], in assay [8] and in assay [10] was inactive.

As for `CC1=C(C(=O)O)N2C(=O)[C@@H](NC(=O)[C@H](N)C3=CCC=CC3)[C@H]2SC1`, the Potency result in assay [1], in assay [2], in [3], in assay [4], in assay [7] and in assay [9] was “inactive” each time. Also, the compound was classed as inactive in [5], in assay [6] and in assay [8].

Take `COC(=O)/C=C\C(=O)O`: the Potency entry in assay [1], in assay [2], in assay [3], in assay [4] and in [9] was “inactive” each time. Also, the compound was classed as inactive in assay [5], in [6] and in assay [8]. Besides, the Potency in [7] was 27.3 µM (active).

For `CCCC(CC)c1ccccc1` (centres undefined), the Potency result in assay [1], in [2], in assay [3], in assay [4], in assay [7] and in assay [9] was “inactive” throughout. Moreover, the outcome in assay [5], in assay [6] and in assay [8] was inactive.

`C=C(C)c1cccc(C(C)(C)N=C=O)c1`: the Potency entry in [1], in assay [2], in assay [3], in assay [4], in [7] and in assay [9] was “inactive” throughout. Also, the call in assay [5], in assay [6], in assay [8] and in assay [10] was inactive.

In the case of `OCC1(CO)COCOC1`, the Potency result in [1], in assay [2], in assay [3], in assay [4], in [7] and in assay [9] was “inactive” throughout. Further, the compound was classed as inactive in [5], in assay [6] and in assay [8].

Take `CC(C)CCOC(=O)c1ccccc1`: the Potency result in assay [1], in assay [2], in assay [3], in assay [4], in assay [7] and in [9] was “inactive” throughout. For the same compound, the compound was called inactive in [6], in assay [8] and in assay [10].

As for `CCC(C)OC(C)CC` (centres undefined), the Potency entry in [1], in assay [2], in assay [3], in assay [4] and in [9] was “inactive” in each case. Also, the compound was classed as inactive in assay [5], in assay [6], in assay [8] and in assay [10].

Take `C=CCN1C[C@H](C(=O)N(CCCN(C)C)C(=O)NCC)C[C@@H]2c3cccc4[nH]cc(c34)C[C@H]21`: the Potency entry in assay [1], in [2], in [3], in assay [4], in [7] and in [9] was “inactive” each time. Also, the result in assay [5], in assay [6], in assay [8] and in assay [10] was inactive.

Turning to `CC(C)C1OCCN1CCOC(=O)NCCCCCCNC(=O)OCCN1CCOC1C(C)C` (centres undefined), the Potency result in assay [1], in assay [2], in assay [3], in assay [4], in assay [7] and in [9] was “inactive” in each case. Moreover, the compound was classed as inactive in [5], in assay [8] and in assay [10].

As for `C=CCCCCCCCCC(=O)OCCCC`, the Potency result in assay [1], in assay [2], in [3], in assay [4] and in assay [9] was “inactive” throughout. The outcome in assay [6] and in [8] was inactive.

With `C=Cc1ccc(C(C)(C)C)cc1`, the Potency result in [1], in assay [2], in [3], in assay [4], in [7] and in [9] was “inactive” in each case. In addition, the compound was classed as inactive in [6], in assay [8] and in assay [10].

On to `CC(CO)(CO)CO`, for which the Potency entry in [1], in assay [2], in assay [3], in [4], in assay [7] and in assay [9] was “inactive” throughout. Moreover, the call in assay [6] and in assay [8] was inactive.

For `CCCCOCC(C)O` (centres undefined), the Potency entry in assay [1], in assay [2], in assay [3], in [4] and in assay [9] was “inactive” in each case. Besides, the compound was classed as inactive in assay [5], in [6] and in assay [8].

On to `Cn1c(=O)c2[nH]c(Br)nc2n(C)c1=O`, for which the Potency entry in assay [1], in [2], in [3], in assay [4], in assay [7] and in assay [9] was “inactive” each time. The call in assay [6], in assay [8] and in assay [10] was inactive.

For the compound `CC/C(C)=N\O[Si](C)(O/N=C(\C)CC)O/N=C(\C)CC`, the Potency entry in assay [1], in assay [3], in [4], in assay [7] and in [9] was “inactive” in each case. In assay [2], the Potency was 24.7 µM (active). The compound was called inactive in assay [5], in assay [6], in assay [8] and in assay [10].

For the compound `c1ccc2cnccc2c1`, the Potency entry in [1], in [2], in [3], in assay [4] and in [9] was “inactive” in each case. Further, the compound was called inactive in assay [5], in assay [6], in assay [8] and in assay [10].

As for `Cc1ccc2c(c1)C(=O)c1ccccc1C2=O`, the Potency entry in assay [1], in assay [3], in assay [4] and in [9] was “inactive” in each case. For the same compound, the Potency in assay [2] is 48.4 µM (active); in assay [7] it was 54.3 µM (active). Further, the call in assay [6], in assay [8] and in assay [10] was inactive.

Turning to `C/C=C(\C)C(=O)OCCc1ccccc1`, the Potency entry in assay [1], in assay [2], in assay [3], in assay [4], in assay [7] and in assay [9] was “inactive” in each case. The compound was classed as inactive in assay [6], in [8] and in assay [10].

With `CC(C)c1ccc(C=O)cc1`, the Potency entry in [1], in [2], in assay [3], in [4], in assay [7] and in assay [9] was “inactive” each time. Moreover, the compound was called inactive in assay [5], in assay [8] and in assay [10].

In the case of `Cc1cccc(Cl)c1`, the Potency result in assay [1], in assay [2], in [3], in assay [4], in assay [7] and in assay [9] was “inactive” throughout. In addition, the outcome in [6], in assay [8] and in assay [10] was inactive.

Values taken from PubChem BioAssay (Tox21).
